Experimental data published in PubChem BioAssay.
“And” between values parts separate entries of the source, which are not always exact repeats. Identical values can stand only once. The source made the active and inactive calls.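 How the source made its calls, unless noted: active means inhibition at or above 50% relative to wild type and mutant plate controls; inactive means inhibition below 50%.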

Tests used:
[1] = inhibitors of TNFa-induced NFkB p65 translocation, primary screen, imaging, HUVEC, MLSMR starter and 10KST1 sets (AID 438;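 active means inhibition above 20% together with a positive visual image hit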;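 further: compound added about 3h40 before a 20 min TNFalpha stimulation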;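 on inhibition: signal is the nuclear over cytoplasmic p65 intensity ratio per well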); conditions: HUVEC TNFa-induced p65 nuclear translocation; cell count: measured here: nuclei count (cytotoxicity indicator), at 2.08 µM; inhibition: at 2 µM, stronger effect = higher value, 0% TNFa-plus-vehicle, 100% no-TNFa wells
[2] = inhibitors of mutant huntingtin aggregation, primary screen, imaging, exon1htt(103Q)mCFP cells, high-content imaging (AID 483;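 active means visual image review flags a hit and inhibition of aggregation exceeds 20%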;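 further: compound exposure lasted 3 days before fixation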;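 on nuclei count: percent of the per-plate median nuclei count of sample wells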); conditions: exon1htt(103Q)mCFP cell line, aggregate imaging, at 2 µM; inhibition of aggregation: stronger effect = higher value; nuclei count: measured here: cell count, toxicity
[3] = inhibitors of E-selectin induction by TNFa, primary screen, imaging, HUVEC, immunofluorescence, MLSMR starter and 10KST1 sets (AID 487;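 active means visually confirmed hit in the image check and inhibition above 20%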;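 on inhibition: signal is fraction of cell area covered by stained E-selectin grains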;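 on nuclei count: 100% = median nuclei count of all wells on the same plate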); conditions: HUVEC TNFalpha-induced E-selectin immunofluorescence imaging, at 2 µM; inhibition: stronger effect = higher value; nuclei count: measured here: cell number, toxicity
[4] = DUSP6 inhibitors restoring Erk phosphorylation by chemical complementation, primary imaging in DUSP6-transfected HeLa (AID 609;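 active means compounds giving at least 50% inhibition in the cell-based MKP-3 phosphatase rescue imaging test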;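 on inhibition: phospho-Erk level distribution per well compared with pooled transfected vehicle control wells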); conditions: HeLa MKP-3 transfected, phospho-Erk imaging KS statistic, at 10 µM, cells stimulated with TPA for 15 min
[5] = target: Dual specificity protein phosphatase 6 (Homo sapiens) (UniProt Q16828); test: as above; conditions: HeLa MKP-3 transfected, phospho-Erk imaging KS statistic; at 10 µM; stronger effect = higher value; cells stimulated with TPA for 15 min
[6] = target: Voltage-gated potassium channel subunit beta-2 (Rattus norvegicus) (UniProt P62483); test: KvBeta enzyme negative modulators, primary screen, biochemical, NADPH fluorescence (AID 622;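 active means fluorescence slope higher than the sample average by over 3 SD, cut at about -0.22 in these data, passing the limit was not always enough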;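 further: slope of raw intensity against log time taken from 70 to 1610 s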); conditions: recombinant KvBeta, 4-cyanobenzaldehyde reduction, at 10 µM, stronger effect = higher value
[7] = target: Voltage-gated potassium channel subunit beta-2 (Rattus norvegicus) (UniProt P62483); test: KvBeta positive modulators, primary screen, biochemical, NADPH fluorescence (AID 623;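 active means NADPH fluorescence slope more negative than the mean of all samples by about 3 SD, 99.7% confidence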;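 further: fluorescence intensity change per second fitted from 20 to 320 s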); conditions: Recombinant KvBeta, NADPH fluorescence decrease slope, 10 min; at 10 µM; stronger effect = lower value
[8] = target: Alpha-2C adrenergic receptor (Homo sapiens) (UniProt P18825); test: modulators of alpha2C/GIRK thallium flux, primary screen, cell-based, HEK293 alpha2C/GIRK1/2 (AID 624;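 active means fluorescence slope after compound addition differing from the mean of all screened samples at 99.7% confidence, in either direction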;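 further: slope of fluorescence ratio to pre-addition baseline per second over 15 to 24 s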); conditions: thallium flux BTC fluorescence, at 10 µM, actives lie on both sides
[9] = inhibitors of larval lipid processing in zebrafish, primary screen, whole organism, PED6 fluorescence, gall bladder and intestine (AID 686;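 active means a full or partial loss of lipid-probe fluorescence in the fish gall bladder, intestine or both, judged by eye; inactive means no fluorescence loss, or compound toxic to the fish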;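 further: larvae 5 to 7 days old with five fish per well; signal comes from phospholipase A2 cleavage of quenched PED6 carried via bile; overnight exposure to compound and PED6 before scoring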); conditions: Zebrafish larvae PED6 lipid processing, fluorescence scoring; screened at 20 µM (by protocol)
[10] = inhibitors of Chlamydomonas gravitaxis, primary screen, whole organism, Chlamydomonas reinhardtii, WT vs cilia-less mutant, absorbance, 96-well (AID 463189); conditions: OD600 absorbance, 2 days, at 10 µM, stronger effect = higher value;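 further: 0% = wild type cc124 cells in DMSO and 100% = ciliumless bld1 mutant cells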
[11] = inhibitors of Sendai virus-induced IRF3 signaling, primary screen, TLR/RLR signaling modifier project, cell-based, Sendai virus stimulus, luciferase, 10K MLSCN set (AID 602276;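 active means inhibition at or above 50% at 10 µM; inactive means inhibition below 50%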;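 further: firefly luciferase from ISG56 promoter only with Renilla not read in this screen; 0% = Sendai virus plus DMSO and 100% = medium plus DMSO without virus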); conditions: HEK293 RL24 IRF3 luciferase reporter, at 10 µM, stronger effect = higher value
[12] = inhibitors of poly I:C-induced TLR3 signaling, primary screen, cell-based, poly I:C stimulus, luciferase, 10K MLSCN set (AID 602277;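 active means inhibition of the reporter signal at or above 50%; inactive means inhibition below 50%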); conditions: HEK293-TLR3 RL24 IRF3 luciferase reporter, at 10 µM, stronger effect = higher value
[13] = measured here: cell density z-score
[14] = measured here: nuclear c-Myc green intensity z-score
[15] = measured here: nuclear pErk red intensity z-score, stronger effect = higher value

Sequence of Alpha-2C adrenergic receptor (Homo sapiens) (P18825 whole entry, looked up): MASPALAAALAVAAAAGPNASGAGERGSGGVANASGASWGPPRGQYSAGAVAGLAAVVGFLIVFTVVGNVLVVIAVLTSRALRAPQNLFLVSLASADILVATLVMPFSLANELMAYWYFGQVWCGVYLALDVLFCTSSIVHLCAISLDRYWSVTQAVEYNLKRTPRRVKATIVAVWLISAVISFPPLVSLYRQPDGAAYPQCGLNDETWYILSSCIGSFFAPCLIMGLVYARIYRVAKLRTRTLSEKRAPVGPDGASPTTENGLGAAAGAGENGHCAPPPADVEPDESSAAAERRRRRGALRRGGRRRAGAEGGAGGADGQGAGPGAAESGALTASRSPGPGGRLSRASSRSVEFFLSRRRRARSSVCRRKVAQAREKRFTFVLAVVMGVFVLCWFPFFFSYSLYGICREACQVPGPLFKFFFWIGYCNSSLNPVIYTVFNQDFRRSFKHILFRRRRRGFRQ
Sequence of Voltage-gated potassium channel subunit beta-2 (Rattus norvegicus) (P62483 whole entry, looked up): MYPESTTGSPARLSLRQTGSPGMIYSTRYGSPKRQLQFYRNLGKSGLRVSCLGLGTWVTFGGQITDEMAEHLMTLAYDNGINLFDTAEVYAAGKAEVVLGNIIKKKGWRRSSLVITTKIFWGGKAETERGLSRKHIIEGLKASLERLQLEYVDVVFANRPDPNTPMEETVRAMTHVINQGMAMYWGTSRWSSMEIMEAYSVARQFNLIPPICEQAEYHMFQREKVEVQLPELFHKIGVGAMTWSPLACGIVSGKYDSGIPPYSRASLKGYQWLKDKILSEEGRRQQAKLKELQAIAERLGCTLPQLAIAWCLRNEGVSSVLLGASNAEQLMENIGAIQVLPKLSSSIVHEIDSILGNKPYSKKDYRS
Sequence of Dual specificity protein phosphatase 6 (Homo sapiens) (Q16828 whole entry, looked up): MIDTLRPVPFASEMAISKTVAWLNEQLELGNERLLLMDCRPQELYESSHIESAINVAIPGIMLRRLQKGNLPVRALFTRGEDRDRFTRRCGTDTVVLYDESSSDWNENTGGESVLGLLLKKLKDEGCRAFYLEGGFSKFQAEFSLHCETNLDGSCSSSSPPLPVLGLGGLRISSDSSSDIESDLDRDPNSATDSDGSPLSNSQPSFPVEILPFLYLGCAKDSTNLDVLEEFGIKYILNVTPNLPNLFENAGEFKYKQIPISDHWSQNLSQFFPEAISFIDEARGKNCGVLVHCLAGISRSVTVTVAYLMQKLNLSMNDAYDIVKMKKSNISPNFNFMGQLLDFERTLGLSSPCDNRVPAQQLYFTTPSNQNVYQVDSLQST

| Compound | cell count [1] | inhibition [1] | inhibition of aggregation [2] | nuclei count [2] | inhibition [3] | nuclei count [3] | z-score [4, 13] | z-score [4, 14] | z-score [4, 15] | inhibition [5] | fluorescence slope [6] | NADPH fluorescence slope [7] | slope [8] | outcome [9] | inhibition [10] | inhibition [11] | inhibition [12] |
| --- | --- | --- | --- | --- | --- | --- | --- | --- | --- | --- | --- | --- | --- | --- | --- | --- | --- |
| CCOc1nc(-c2ccncc2)nc2ccccc12 | 416 | 5.6% (inactive) | -55% (inactive) | 13.3% | -66.1% (inactive) | 116% | -2.21 | -0.624 | 0.47 | 4.25% (inactive) | -0.322 (inactive) | 3e-05 (inactive) | 0.00435 (inactive) | inactive | 39.6% (inactive) | 13.1% (inactive) | 16.5% (inactive) |
| NC(=O)N1c2ccccc2C=Cc2ccccc21 | 639 | -4.6% (inactive) | -10.6% (inactive) | 110% | -55.6% (inactive) | 127% | -0.0512 | 0.625 | -1.48 | 15.3% (inactive) | -0.492 (inactive) | -4.6e-05 (inactive) | 0.00463 (inactive) | inactive | 5.34% (inactive) and 20.1% (inactive) | 7.49% (inactive) | 22.1% (inactive) |
| C[C@H](CCC(=O)O)[C@H]1CC[C@H]2[C@@H]3C(=O)C[C@@H]4CC(=O)CC[C@]4(C)[C@H]3CC(=O)[C@]12C | 606 | -9.6% (inactive) | 5.8% (inactive) | 102% | -37.7% (inactive) | 138% | -0.246 | -0.125 | -0.32 | 3.45% (inactive) | -0.45 (inactive) | 5.4e-06 (inactive) | 0.00499 (inactive) | inactive | 9.63% (inactive) | 14.6% (inactive) | 33.2% (inactive) |
| COc1cc(/C=N/n2c(C)nnc2C)cc(OC)c1OC | 454 | -5.9% (inactive) | 3.2% (inactive) | 109% | -27.1% (inactive) | 92.1% | 0.126 | -0.553 | -1.17 | -1.75% (inactive) | -0.395 (inactive) | -3.1e-06 (inactive) | 0.00638 (inactive) | inactive | 23.6% (inactive) | 14% (inactive) | 13.7% (inactive) |
| C[C@H]1C[C@@H]2[C@H]([C@@H](O)C[C@@]3(C)[C@H]2CC[C@]3(O)C(=O)CO)[C@@]2(C)C=CC(=O)C=C12 | 665 | -3.7% (inactive) | 10.3% (inactive) | 101% | -77.5% (inactive) | 120% | 1.04 | 0.95 | 0.348 | 7.39% (inactive) | -0.512 (inactive) | -7.2e-05 (inactive) | 0.00539 (inactive) | inactive | 7.13% (inactive) | 11.3% (inactive) | 36.5% (inactive) |
| O=C(C1CCCCC1)N1CC(=O)N2CCc3ccccc3C2C1 (stereo not drawn) | 552 and 561 | -7.7% (inactive) and -4.1% (inactive) | 16.2% (inactive) | 109% | -103% (inactive) and -50.4% (inactive) | 115% and 103% | -1.12 and -0.574 | 0.266 and 0.927 | -0.413 and -1.5 | 1.48% (inactive) and 1.9e-07% (inactive) | -0.447 (inactive) and -0.51 (inactive) | 2.3e-05 (inactive) and -4.3e-06 (inactive) | 0.00517 (inactive) and 0.00493 (inactive) | inactive | 6.15% (inactive) and -13.5% (inactive) and -10.9% (inactive) | 8.76% (inactive) | 17.3% (inactive) |
| COc1ccc(/C=C/C(=O)Nc2ccccc2C(=O)O)cc1OC | 476 | -4.9% (inactive) | -20.4% (inactive) | 103% | -112% (inactive) | 128% | 0.437 | -0.319 | -0.448 | 15.3% (inactive) | -0.492 (inactive) | -8.1e-05 (inactive) | 0.0062 (inactive) | inactive | 3.58% (inactive) and -6.51% (inactive) | 16.4% (inactive) | 23.3% (inactive) |
| C=CCn1c(SCC(=O)NC23CC4CC(CC(C4)C2)C3)nc(O)cc1=O | 629 | -3.7% (inactive) | -0.4% (inactive) | 103% | -39.7% (inactive) | 129% | -0.394 | -0.06 | 0.754 | 7.83% (inactive) | -0.532 (inactive) | -4.2e-05 (inactive) | 0.00471 (inactive) | inactive | 12.5% (inactive) | 17.8% (inactive) | 24.6% (inactive) |
| COc1ccc(-c2nnc3sc(-c4c(OC)cccc4OC)nn23)cc1 | 498 | -7.5% (inactive) | 26.2% (inactive) | 28.4% | -176% (inactive) | 131% | -0.466 | -2.13 | -0.0898 | -6.06% (inactive) | -0.435 (inactive) | -0.000139 (inactive) | 0.00691 (inactive) | inactive | 14.7% (inactive) | 11.7% (inactive) | 13% (inactive) |
